According to PubChem BioAssay:
Values joined by “and” are separate entries in the source; they are usually repeats but may differ in a detail not shown here. Equal values may be shown once. Values without a mark were called inactive. How the calls were made is not given here.

What follows are compounds tested against Pantothenate synthetase (Mycobacterium tuberculosis (strain ATCC 25618 / H37Rv)) (UniProt P9WIL5) (assay: Coupled enzyme confirmation of inhibitors against recombinant Mtb PanC (AID 375;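 further: 0% = full reaction with vehicle and 100% = no enzyme background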)). Details: coupled enzyme assay; at 10 µM, active compounds read high.
Sequence of Pantothenate synthetase (Mycobacterium tuberculosis (strain ATCC 25618 / H37Rv)) (P9WIL5 whole entry, looked up): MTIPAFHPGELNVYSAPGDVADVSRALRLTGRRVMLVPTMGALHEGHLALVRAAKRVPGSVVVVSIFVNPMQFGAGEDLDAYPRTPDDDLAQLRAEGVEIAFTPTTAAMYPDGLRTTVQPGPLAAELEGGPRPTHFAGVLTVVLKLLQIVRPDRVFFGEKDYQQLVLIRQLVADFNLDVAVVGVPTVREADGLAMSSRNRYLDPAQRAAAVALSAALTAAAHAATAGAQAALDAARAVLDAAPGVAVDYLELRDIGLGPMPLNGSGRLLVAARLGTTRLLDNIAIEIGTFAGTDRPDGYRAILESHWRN
In the case of `CCn1c(C(=O)N2CCC(C(=O)NCc3ccc4c(c3)OCO4)CC2)cc2sccc21`, the inhibition is reported as 0%. In the case of `CNC(=O)OC(C)CNS(=O)(=O)c1ccc(C)cc1` (stereo not given), the inhibition is reported as 0%. For `COc1ccccc1NC(=O)c1ccc(NC(=O)CSc2nnnn2C)cc1`, the inhibition was 1%. Work on `CCOC(=O)c1sc2nc(NC(=O)C3CCCCC3)sc2c1C` yielded an inhibition of 2%. For `Cc1nc(-c2cccc(-c3noc(C)n3)c2)no1`, the inhibition was 0%. With `C[C@]12CCC(=O)C=C1CC[C@@H]1[C@@H]2[C@@H](O)C[C@@]2(C)[C@H]1CC[C@]2(O)C(=O)COC(=O)CCC(=O)O` the inhibition was 0% and 2%. Compound `CCOC(=O)N1CCN(c2cc(=O)n(-c3ccc(OCC)cc3)c(=O)[nH]2)CC1` has an inhibition of 5%. Work on `Cc1cc2nc(-c3ccco3)cc(C(F)(F)F)n2n1` yielded an inhibition of 0%. Work on `CN(CCC#N)C(=O)COC(=O)c1ccc(Cl)c(S(N)(=O)=O)c1` yielded an inhibition of 0%. Compound `Cc1ccc(-c2noc(C3CCCN(C(=O)c4ccccc4)C3)n2)o1` (stereo not given) has an inhibition of 0%. `Cc1ccc(S(=O)(=O)N(C)c2ccc(OCC(=O)OCc3c(C)noc3C)cc2)cc1` was tested, and the inhibition was 0%. `CCOc1cc(C(=O)N(C)Cc2cc3ccccc3[nH]c2=O)cc(OCC)c1OCC` showed an inhibition of 7%. `COc1ccc(CN(CC(=O)NCC2CCCO2)C(=O)CNS(=O)(=O)c2ccc(C)cc2)cc1` (stereo not given) was tested, and the inhibition was 9%. `COCCSc1nnc(NC(=O)CSCc2ccccc2)s1` was tested, and the inhibition was 0%. Work on `O=C(CN1C(=O)CSC1=O)N1CCc2ccccc2C1` yielded an inhibition of 3%. For `COc1cc2c(cc1OC)CN(CC(=O)Nc1cccc(C)c1)CC2`, the inhibition was 11%. `COC(=O)CCc1c(C)c(C#N)c2nc3ccccc3n2c1N1CCCC1` showed an inhibition of 0%. Work on `Cc1nnc(SCc2cn3ccsc3n2)n(N)c1=O` yielded an inhibition of 0%. Compound `CCc1ccccc1N=C1SCC(=O)N1C` has an inhibition of 0%. For `CCSc1nnc(NC(=O)CSc2nnc(Cc3cccn3C)n2-c2ccc(C)cc2)s1`, the inhibition was 5%. `O=C(CSc1nc(-c2ccccc2)cs1)NC(=O)NCc1ccco1` gave an inhibition of 0%. Work on `CCc1nnc(SCc2cn3c(C)cc(C)nc3n2)n1N` yielded an inhibition of 0%. `CCOC(=O)C1CCCN(c2c(Nc3ccc(C)c(C)c3)c(=O)c2=O)C1` (stereo not given) showed an inhibition of 2%. Compound `Cc1cc(C)cc(NC(=O)C2CCCN(c3nccc(C)n3)C2)c1` (stereo not given) has an inhibition of 0%. For `CCOC(=O)c1ccc(NS(=O)(=O)c2ccc(SC)cc2)cc1`, the inhibition was 0%. Work on `N#CC1=C(SCC(=O)NC2CCCCC2)NC(=O)CC1c1ccco1` (stereo not given) yielded an inhibition of 8%. `CCOC(=O)N1CCN(C(=O)CSc2nnc(-c3cc(OC)cc(OC)c3)o2)CC1` gave an inhibition of 0%. `Cc1nc2ccc(S(=O)(=O)NC(C(=O)Nc3nccs3)C(C)C)cc2s1` (stereo not given) gave an inhibition of 0%. Compound `CC(C)Cn1c(=O)c(C(=O)Nc2ccccc2S(N)(=O)=O)c(O)c2ccccc21` has an inhibition of 0%. With `CCOC(=O)Nc1ccc2c(c1)N(C(=O)CCN1CCOCC1)c1ccccc1S2` the inhibition was 3%. `CC(O)CN1C(=O)C(CC(=O)Nc2ccc(Cl)cc2)SC1=Nc1ccccc1` (stereo not given) showed an inhibition of 0%. With `CCc1nc(C)ccc1OCC(=O)O` the inhibition was 3%. With `CN1CCCN(CC(O)COCc2cccs2)CC1` (stereo not given) the inhibition was 0%. With `Cc1cc(NC(=O)c2ccc3c(c2)C(=O)N(Cc2cccnc2)C3=O)no1` the inhibition was 0%. With `Cc1cc(C(=O)N2CCN(C/C=C/c3ccccc3)CC2)no1` the inhibition was 0%. In the case of `Cc1cccc(-n2ncc3c(NCc4cccnc4)ncnc32)c1`, the inhibition is reported as 7%. Work on `CCC1CCCCN1S(=O)(=O)c1ccc(C(=O)Nc2nnc(-c3cccs3)o2)cc1` (stereo not given) yielded an inhibition of 2%. Work on `CCOc1ccc(NC(=O)CSc2nccn2C)cc1` yielded an inhibition of 6%. `O=C(CSc1nc2c(c(=O)n1-c1ccc(F)cc1)SCC2)NCC1CCCO1` (stereo not given) gave an inhibition of 6%. In the case of `CC(C)(C)NC(=O)Cn1c(=O)oc2ccc(Cl)cc21`, the inhibition is reported as 0%.
